Test in all cases: DAPPL (digital affinity profiling via proximity ligation, sequencing); 10 mM Tris-HCl pH 7.5, 50 mM NaCl, 1 mM DTT, 4% glycerol, room temperature, 30 min; GST-TFs on glutathione beads, 16-mer random dsDNA library, 0.1% formaldehyde crosslink after washing; high values mean tight binding
Conditions in all cases: protein: recombinant; tags: N-terminal GST; dsDNA, one strand shown

In one assay the target is T1, ELK1 (Homo sapiens, UniProt P19419 1-428).
T1 sequence: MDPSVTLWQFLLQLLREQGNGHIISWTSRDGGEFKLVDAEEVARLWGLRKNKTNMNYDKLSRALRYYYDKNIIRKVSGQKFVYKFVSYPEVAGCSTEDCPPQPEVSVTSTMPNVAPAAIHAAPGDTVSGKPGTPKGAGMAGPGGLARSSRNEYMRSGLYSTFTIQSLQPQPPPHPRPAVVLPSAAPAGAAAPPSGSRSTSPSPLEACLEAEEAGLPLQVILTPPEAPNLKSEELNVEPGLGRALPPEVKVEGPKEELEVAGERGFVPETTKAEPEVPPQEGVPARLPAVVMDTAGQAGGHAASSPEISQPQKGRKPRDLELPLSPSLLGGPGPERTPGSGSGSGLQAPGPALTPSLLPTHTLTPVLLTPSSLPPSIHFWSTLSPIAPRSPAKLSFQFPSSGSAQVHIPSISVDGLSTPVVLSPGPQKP
Put shortly: (§1)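 Binding signal is defined as a hexamer's read frequency for one factor over its frequency for the tag-only sample. To obtain reads, GST-fused human transcription factors were expressed in yeast, captured on glutathione beads, barcoded with DNA and pooled with that sample. Pools met 200 nmole of a 16-mer random double-stranded DNA library in Tris/NaCl/DTT/glycerol buffer for 30 min at room temperature before washing, 0.1% formaldehyde crosslinking, proximity ligation (BsaI/T4 ligase, 1 h, 37 °C), PCR and Illumina NextSeq500 sequencing.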

The target of another assay is ELF1 (Homo sapiens, UniProt P32519 1-619). The essentials: as §1
Another assay has as its target T2, EHF (Homo sapiens, UniProt Q9NZC4 1-300).
T2 sequence: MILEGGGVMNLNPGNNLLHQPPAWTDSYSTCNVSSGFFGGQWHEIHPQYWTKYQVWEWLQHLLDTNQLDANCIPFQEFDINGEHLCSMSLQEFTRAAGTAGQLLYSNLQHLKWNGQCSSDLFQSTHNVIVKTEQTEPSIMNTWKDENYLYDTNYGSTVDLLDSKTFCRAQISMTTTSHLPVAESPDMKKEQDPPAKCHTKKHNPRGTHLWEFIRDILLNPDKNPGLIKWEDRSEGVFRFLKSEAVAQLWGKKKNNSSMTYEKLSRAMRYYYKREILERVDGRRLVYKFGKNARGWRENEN
Put shortly: as §1

For another assay, the target named is T3, SPIC (Homo sapiens, UniProt Q8N5J4 1-248).
T3 sequence: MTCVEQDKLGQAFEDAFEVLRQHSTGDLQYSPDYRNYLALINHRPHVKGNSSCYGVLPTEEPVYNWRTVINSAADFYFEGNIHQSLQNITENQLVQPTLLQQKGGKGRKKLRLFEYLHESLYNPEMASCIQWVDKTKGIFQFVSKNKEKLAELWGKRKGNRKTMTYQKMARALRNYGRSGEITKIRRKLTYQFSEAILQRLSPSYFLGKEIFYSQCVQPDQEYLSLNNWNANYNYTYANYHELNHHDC
Put shortly: as §1

The target of a further assay is T4, ELK4 (Homo sapiens, UniProt P28324-2 1-405).
T4 sequence: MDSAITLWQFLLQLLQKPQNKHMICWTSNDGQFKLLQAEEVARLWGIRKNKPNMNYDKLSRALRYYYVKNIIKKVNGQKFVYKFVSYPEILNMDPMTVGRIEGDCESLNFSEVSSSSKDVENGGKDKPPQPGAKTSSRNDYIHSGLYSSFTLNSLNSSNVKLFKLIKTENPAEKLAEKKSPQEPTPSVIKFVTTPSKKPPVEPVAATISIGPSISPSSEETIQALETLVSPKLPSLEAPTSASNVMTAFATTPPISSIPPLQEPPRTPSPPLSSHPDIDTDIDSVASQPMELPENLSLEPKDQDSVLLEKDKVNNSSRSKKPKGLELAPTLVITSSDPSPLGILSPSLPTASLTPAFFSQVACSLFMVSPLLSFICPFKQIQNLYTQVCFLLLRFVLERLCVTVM
Put shortly:
as §1

For another assay, the target named is T5, ETV2 (Homo sapiens, UniProt O00321 1-342).
T5 sequence: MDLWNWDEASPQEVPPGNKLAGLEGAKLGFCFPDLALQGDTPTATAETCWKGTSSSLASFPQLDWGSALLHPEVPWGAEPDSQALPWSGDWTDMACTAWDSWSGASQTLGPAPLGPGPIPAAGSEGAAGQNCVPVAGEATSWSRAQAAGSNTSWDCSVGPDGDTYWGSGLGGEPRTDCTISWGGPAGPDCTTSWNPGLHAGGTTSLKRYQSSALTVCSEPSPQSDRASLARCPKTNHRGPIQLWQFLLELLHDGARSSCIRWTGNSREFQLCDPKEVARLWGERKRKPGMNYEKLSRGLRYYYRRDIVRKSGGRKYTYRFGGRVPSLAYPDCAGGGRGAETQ
The essentials:
as §1

The next assay deals with T6, ELF3 (Homo sapiens, UniProt P78545 1-371).
T6 sequence: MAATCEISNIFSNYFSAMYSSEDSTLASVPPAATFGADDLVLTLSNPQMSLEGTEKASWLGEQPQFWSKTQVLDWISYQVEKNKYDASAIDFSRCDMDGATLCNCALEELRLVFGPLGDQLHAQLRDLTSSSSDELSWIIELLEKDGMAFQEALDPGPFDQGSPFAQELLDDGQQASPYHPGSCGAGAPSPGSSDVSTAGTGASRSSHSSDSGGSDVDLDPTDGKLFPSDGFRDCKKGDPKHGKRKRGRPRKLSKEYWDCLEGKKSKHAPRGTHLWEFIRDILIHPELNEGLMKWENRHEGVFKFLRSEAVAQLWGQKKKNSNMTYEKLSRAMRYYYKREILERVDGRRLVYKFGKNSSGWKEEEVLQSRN
The essentials: as §1

For another assay, the target named is ETV1 (Homo sapiens, UniProt P50549 1-477). Put shortly:
as §1

A further assay has as its target T7, ERF (Homo sapiens, UniProt P50548 1-548).
T7 sequence: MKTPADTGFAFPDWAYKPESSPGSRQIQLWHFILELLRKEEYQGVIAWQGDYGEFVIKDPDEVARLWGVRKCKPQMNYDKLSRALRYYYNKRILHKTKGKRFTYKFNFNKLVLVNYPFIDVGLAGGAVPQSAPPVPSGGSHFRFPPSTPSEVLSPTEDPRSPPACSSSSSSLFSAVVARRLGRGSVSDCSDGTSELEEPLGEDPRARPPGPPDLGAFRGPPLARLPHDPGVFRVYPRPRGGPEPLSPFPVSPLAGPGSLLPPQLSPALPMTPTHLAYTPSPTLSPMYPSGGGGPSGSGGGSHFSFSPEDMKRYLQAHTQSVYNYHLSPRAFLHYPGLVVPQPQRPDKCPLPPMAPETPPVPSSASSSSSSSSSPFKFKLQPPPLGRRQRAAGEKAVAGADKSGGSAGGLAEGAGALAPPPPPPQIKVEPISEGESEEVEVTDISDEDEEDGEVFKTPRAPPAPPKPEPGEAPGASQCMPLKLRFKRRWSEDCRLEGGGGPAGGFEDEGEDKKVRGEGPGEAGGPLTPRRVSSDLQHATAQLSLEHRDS
The essentials: as §1

The target of another assay is T8, SPDEF (Homo sapiens, UniProt O95238 1-335).
T8 sequence: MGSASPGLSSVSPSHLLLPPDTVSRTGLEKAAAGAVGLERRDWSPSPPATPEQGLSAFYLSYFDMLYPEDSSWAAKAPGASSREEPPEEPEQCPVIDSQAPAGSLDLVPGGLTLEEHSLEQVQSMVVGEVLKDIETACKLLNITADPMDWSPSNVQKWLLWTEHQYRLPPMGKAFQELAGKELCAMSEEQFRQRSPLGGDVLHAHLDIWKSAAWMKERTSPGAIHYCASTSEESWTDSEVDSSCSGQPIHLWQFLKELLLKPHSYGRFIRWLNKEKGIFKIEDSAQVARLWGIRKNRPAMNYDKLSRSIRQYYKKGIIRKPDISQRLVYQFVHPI
The essentials:
as §1

The next assay deals with T9, ELF5 (Homo sapiens, UniProt Q9UKW6-2 1-255).
T9 sequence: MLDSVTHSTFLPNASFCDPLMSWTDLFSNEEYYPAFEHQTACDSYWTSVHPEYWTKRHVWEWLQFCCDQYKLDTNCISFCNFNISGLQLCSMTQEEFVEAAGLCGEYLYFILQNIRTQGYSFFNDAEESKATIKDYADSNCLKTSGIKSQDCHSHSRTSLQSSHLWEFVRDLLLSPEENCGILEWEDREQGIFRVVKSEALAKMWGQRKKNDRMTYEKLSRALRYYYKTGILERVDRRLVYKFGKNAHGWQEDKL
Put shortly:
as §1

Another assay has as its target T10, GABPA (Homo sapiens, UniProt Q06546 1-454).
T10 sequence: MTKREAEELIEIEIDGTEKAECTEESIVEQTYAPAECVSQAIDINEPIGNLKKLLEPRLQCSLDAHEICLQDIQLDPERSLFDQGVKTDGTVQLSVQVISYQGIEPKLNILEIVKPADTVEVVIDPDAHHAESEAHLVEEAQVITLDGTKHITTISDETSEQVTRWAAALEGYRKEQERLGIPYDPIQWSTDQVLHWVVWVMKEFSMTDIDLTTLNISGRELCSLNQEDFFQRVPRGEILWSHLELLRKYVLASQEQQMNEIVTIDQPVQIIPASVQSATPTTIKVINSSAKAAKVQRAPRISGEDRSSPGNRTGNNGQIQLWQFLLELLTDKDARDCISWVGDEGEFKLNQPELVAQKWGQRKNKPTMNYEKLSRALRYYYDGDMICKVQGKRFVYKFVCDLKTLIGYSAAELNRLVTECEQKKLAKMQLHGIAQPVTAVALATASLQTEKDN
The essentials:
as §1

In a further assay the target is T11, ELK3 (Homo sapiens, UniProt P41970 1-407).
T11 sequence: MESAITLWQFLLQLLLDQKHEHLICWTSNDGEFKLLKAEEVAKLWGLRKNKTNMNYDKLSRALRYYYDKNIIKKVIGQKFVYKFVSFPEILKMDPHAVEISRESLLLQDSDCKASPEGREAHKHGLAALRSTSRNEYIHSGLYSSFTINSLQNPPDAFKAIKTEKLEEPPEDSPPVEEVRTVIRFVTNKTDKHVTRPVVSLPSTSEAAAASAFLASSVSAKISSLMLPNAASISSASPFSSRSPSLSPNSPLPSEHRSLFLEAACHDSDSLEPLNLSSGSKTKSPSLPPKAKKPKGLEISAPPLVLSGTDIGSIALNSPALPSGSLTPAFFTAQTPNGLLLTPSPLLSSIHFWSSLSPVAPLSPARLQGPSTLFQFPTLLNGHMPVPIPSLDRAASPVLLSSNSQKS
The essentials:
as §1

Another assay has as its target T12, FEV (Homo sapiens, UniProt Q99581 1-238).
T12 sequence: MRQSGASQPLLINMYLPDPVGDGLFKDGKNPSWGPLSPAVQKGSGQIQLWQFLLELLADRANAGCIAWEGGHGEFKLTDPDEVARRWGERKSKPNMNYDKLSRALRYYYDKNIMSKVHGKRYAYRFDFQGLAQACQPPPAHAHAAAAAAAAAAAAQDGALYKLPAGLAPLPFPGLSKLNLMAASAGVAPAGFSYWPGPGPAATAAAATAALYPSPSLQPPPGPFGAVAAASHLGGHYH
Put shortly:
as §1

The next assay deals with ELF4 (Homo sapiens, UniProt Q99607 1-663). Put shortly:
as §1

The target in the next assay is T13, ETV3L (Homo sapiens, UniProt Q6ZN32 1-361).
T13 sequence: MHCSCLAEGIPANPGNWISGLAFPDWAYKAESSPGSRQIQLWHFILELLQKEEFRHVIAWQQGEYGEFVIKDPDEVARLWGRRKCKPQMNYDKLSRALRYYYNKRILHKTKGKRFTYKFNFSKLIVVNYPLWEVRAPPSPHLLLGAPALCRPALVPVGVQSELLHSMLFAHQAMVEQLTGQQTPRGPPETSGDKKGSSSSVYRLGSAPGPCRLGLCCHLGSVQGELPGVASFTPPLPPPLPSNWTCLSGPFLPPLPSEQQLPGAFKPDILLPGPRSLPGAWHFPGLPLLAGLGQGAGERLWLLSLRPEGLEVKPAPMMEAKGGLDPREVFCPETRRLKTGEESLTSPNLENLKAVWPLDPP
Put shortly: as §1

In another assay the target is T14, ETV3 (Homo sapiens, UniProt P41162-2 1-143).
T14 sequence: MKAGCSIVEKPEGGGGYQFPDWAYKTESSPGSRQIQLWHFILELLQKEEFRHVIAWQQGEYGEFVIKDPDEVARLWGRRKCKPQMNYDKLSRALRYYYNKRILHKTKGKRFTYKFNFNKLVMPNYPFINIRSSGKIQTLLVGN
Put shortly:
as §1

Two sequences from PMC7862700, “An all-to-all approach to the identification of sequence-specific readers for epigenetic DNA modifications on cytosine” can be followed below.

ETV1, sequence (P50549 whole entry): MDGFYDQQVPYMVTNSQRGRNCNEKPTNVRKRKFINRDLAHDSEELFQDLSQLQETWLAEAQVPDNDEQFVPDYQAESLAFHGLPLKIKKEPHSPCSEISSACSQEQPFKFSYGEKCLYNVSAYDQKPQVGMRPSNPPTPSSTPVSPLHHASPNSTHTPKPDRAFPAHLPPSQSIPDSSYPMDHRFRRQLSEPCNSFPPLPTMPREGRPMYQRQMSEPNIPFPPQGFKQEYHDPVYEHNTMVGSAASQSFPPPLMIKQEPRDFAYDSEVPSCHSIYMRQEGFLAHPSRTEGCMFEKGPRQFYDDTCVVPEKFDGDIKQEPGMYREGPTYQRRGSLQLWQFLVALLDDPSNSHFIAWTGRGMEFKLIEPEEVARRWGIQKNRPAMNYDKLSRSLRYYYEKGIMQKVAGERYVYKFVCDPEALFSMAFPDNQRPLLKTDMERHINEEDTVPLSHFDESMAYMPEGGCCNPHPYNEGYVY
ELF1, sequence (P32519 whole entry): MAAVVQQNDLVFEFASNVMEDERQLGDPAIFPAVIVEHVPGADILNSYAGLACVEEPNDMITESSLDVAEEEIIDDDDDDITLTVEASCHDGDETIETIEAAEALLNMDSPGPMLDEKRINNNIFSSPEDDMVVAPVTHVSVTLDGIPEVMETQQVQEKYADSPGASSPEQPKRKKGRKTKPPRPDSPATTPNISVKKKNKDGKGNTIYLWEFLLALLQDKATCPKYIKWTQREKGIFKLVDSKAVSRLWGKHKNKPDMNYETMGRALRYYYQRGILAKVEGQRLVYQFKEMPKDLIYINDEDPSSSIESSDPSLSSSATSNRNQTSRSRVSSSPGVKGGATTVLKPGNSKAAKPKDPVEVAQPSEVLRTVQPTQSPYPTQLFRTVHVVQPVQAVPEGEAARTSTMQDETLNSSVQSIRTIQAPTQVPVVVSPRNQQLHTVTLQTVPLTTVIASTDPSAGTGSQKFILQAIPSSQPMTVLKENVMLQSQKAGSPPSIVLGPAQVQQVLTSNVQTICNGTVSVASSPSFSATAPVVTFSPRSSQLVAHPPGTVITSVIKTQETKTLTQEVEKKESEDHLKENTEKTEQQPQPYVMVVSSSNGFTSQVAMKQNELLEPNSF
ELF4, sequence (Q99607 whole entry): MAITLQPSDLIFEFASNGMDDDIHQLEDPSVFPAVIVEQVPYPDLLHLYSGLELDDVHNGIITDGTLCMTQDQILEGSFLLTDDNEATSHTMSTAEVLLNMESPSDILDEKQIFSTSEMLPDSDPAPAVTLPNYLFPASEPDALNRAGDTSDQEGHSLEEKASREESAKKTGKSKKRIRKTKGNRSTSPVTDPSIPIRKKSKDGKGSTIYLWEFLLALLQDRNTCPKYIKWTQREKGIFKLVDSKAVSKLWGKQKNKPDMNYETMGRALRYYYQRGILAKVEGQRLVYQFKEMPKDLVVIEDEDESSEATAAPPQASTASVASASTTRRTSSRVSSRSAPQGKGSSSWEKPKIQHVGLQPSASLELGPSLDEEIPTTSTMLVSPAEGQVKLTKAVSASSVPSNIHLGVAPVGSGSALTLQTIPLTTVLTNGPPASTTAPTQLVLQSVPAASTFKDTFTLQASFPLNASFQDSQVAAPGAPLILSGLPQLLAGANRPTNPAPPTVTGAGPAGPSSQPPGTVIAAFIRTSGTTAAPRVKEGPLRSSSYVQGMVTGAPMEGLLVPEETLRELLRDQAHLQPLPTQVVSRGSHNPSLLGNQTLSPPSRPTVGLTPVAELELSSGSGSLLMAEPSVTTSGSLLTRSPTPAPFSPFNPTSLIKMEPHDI

Take ATCACG: the binding signal is 1.04 fold enrichment (6-mer frequency, TF over GST control) with ELK1; 1.03 fold enrichment (6-mer frequency, TF over GST control) with ELF1; 1.08 fold enrichment (6-mer frequency, TF over GST control) in the assay with EHF; 1.04 fold enrichment (6-mer frequency, TF over GST control) in the assay with SPIC; 1 fold enrichment (6-mer frequency, TF over GST control) in the assay with ELK4; 1.07 fold enrichment (6-mer frequency, TF over GST control) in the assay with ETV2. For the same sequence, the binding signal in the assay with ELF3 was 1.01 fold enrichment (6-mer frequency, TF over GST control); with ETV1, 1.02 fold enrichment (6-mer frequency, TF over GST control); in the assay with ERF, 1.07 fold enrichment (6-mer frequency, TF over GST control); with SPDEF it was 1.07 fold enrichment (6-mer frequency, TF over GST control); with ELF5 it was 1.02 fold enrichment (6-mer frequency, TF over GST control).

Turning to CGCCAC, the binding signal with GABPA is 1.04 fold enrichment (6-mer frequency, TF over GST control); with ELF1, 1.08 fold enrichment (6-mer frequency, TF over GST control); with ELK3, 1.04 fold enrichment (6-mer frequency, TF over GST control); with FEV, 1.11 fold enrichment (6-mer frequency, TF over GST control); with SPIC it was 1.02 fold enrichment (6-mer frequency, TF over GST control); with ELF4 it was 1.03 fold enrichment (6-mer frequency, TF over GST control). In addition, the binding signal with ELK4 was 1.07 fold enrichment (6-mer frequency, TF over GST control); in the assay with ETV1, 1.06 fold enrichment (6-mer frequency, TF over GST control); in the assay with ETV3L, 1.03 fold enrichment (6-mer frequency, TF over GST control); with SPDEF, 1.05 fold enrichment (6-mer frequency, TF over GST control); in the assay with ELF5 it was 1.05 fold enrichment (6-mer frequency, TF over GST control); with ETV3, 1.02 fold enrichment (6-mer frequency, TF over GST control).
